According to PubChem BioAssay AID1159580 (chemical genetic matrix, 2015):
Values joined by “and” are separate entries in the source; they are usually repeats but may differ in a detail not shown here. Equal entries are not always repeated. The whole screen tested about 5,500 compounds, of which about 2,000 (36%) were called active. Not shown: some 18% with an inconclusive outcome. No stated cut-off is given here; in the data, active means normalized growth mostly below about 0.91 (no sharp cut-off); inconclusive means no clear call, values can overlap the other calls; inactive means mostly above about 0.92. Some of the results follow.

Experiment: chemical genetic growth profiling, strain panel (AID 1159580);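 further: tested at 20 µM; growth read once vehicle control cultures reached saturation at 30 °C; 1 = growth at the plate median or of vehicle wells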
Conditions: S. cerevisiae deletion strains, growth OD

Measured: normalized growth

COc1cc(C(C)=O)cc(OC)c1O
inactive: locus YAL013W, strain DEP1, stronger effect = lower value 0.991 | locus YAL021C, strain ccr4, stronger effect = lower value 1.04 | locus YAL026C, strain drs2, stronger effect = lower value 1.03 | locus YAL030W, strain snc1, stronger effect = lower value 1.01 | locus YBL061C, strain skt5, stronger effect = lower value 1.03 | locus YBR009C, strain hhf1, stronger effect = lower value 1.04 | locus YBR021W, strain FUR4, stronger effect = lower value 1.01 | locus YBR023C, strain chs3, stronger effect = lower value 1.03 | locus YBR171W, strain sec66, stronger effect = lower value 1.03 | locus YBR229C, strain ROT2, stronger effect = lower value 0.998 | locus YBR231C, strain swc5, stronger effect = lower value 1.02 | locus YBR279W, strain paf1, stronger effect = lower value 1.02 | locus YCL011C, strain gbp2, stronger effect = lower value 1.03 | locus YCL016C, strain dcc1, stronger effect = lower value 1.02 | locus YCL029C, strain bik1, stronger effect = lower value 1 | locus YCL061C, strain MRC1, stronger effect = lower value 1.02 | locus YCL069W, strain vba3, stronger effect = lower value 1.01 | locus YCR088W, strain abp1, stronger effect = lower value 1.02 | locus YDL005C, strain med2, stronger effect = lower value 1.02 | locus YDL035C, strain GPR1, stronger effect = lower value 0.993 | locus YDL040C, strain nat1, stronger effect = lower value 1.01 | locus YDL074C, strain BRE1, stronger effect = lower value 1.04 | locus YDL101C, strain DUN1, stronger effect = lower value 1.01 | locus YDL134C, strain PPH21, stronger effect = lower value 0.991 | locus YDL185W, strain tfp1, stronger effect = lower value 1 | locus YDL192W, strain arf1, stronger effect = lower value 0.99 | locus YDR001C, strain nth1, stronger effect = lower value 1.01 | locus YDR069C, strain doa4, stronger effect = lower value 1.04 | locus YDR101C, strain arx1, stronger effect = lower value 1.01 | locus YDR137W, strain rgp1, stronger effect = lower value 1.08 | locus YDR150W, strain NUM1, stronger effect = lower value 0.978 | locus YDR159W, strain sac3, stronger effect = lower value 1.05 | locus YDR162C, strain NBP2, stronger effect = lower value 0.986 | locus YDR195W, strain ref2 1.05 | locus YDR297W, strain sur2, stronger effect = lower value 1.02 | locus YDR318W, strain mcm21, stronger effect = lower value 0.991 | locus YDR334W, strain swr1, stronger effect = lower value 1.02 | locus YDR335W, strain msn5, stronger effect = lower value 1.02 | locus YDR388W, stronger effect = lower value 0.994 | locus YDR392W, strain spt3, stronger effect = lower value 0.971 | locus YDR502C, strain sam2, stronger effect = lower value 1.01 | locus YEL003W, strain gim4, stronger effect = lower value 1.04 | locus YEL037C, strain rad23, stronger effect = lower value 1.02 | locus YEL061C, strain CIN8 (second series), stronger effect = lower value 1.03 | locus YEL061C, strain CIN8, stronger effect = lower value 0.999 | locus YER015W, strain faa2, stronger effect = lower value 1.02 | locus YER016W, strain bim1, stronger effect = lower value 1.01 | locus YER110C, stronger effect = lower value 1 | locus YER111C, strain swi4, stronger effect = lower value 1.03 | locus YER155C, strain BEM2 (second series), stronger effect = lower value 1.03 | locus YER155C, strain BEM2, stronger effect = lower value 0.994 | locus YER167W, strain BCK2, stronger effect = lower value 0.977 | locus YFR010W, strain ubp6, stronger effect = lower value 1.03 | locus YGL078C, strain dbp3, stronger effect = lower value 0.998 | locus YGL086W, strain mad1, stronger effect = lower value 1.02 | locus YGL167C, strain pmr1, stronger effect = lower value 1.03 | locus YGL173C, strain kem1, stronger effect = lower value 1.04 | locus YGL227W, strain vid30, stronger effect = lower value 1.03 | locus YGL240W, strain doc1, stronger effect = lower value 1.04 | locus YGL248W, strain PDE1, stronger effect = lower value 0.998 | locus YGL253W, strain hxk2, stronger effect = lower value 1.02 | locus YGR135W, strain pre9, stronger effect = lower value 0.994 | locus YGR252W, strain gcn5, stronger effect = lower value 1.02 | locus YHR013C, strain ard1, stronger effect = lower value 1.02 | locus YHR027C, strain rpn1, stronger effect = lower value 1.02 | locus YHR030C, strain SLT2, stronger effect = lower value 1 and 0.985 | locus YHR079C, strain IRE1 (second series), stronger effect = lower value 0.999 | locus YHR079C, strain IRE1, stronger effect = lower value 0.983 | locus YHR094C, strain hxt1, stronger effect = lower value 1 | locus YHR129C, strain ARP1, stronger effect = lower value 1.01 | locus YHR142W, strain chs7, stronger effect = lower value 1.03 | locus YHR200W, strain rpn10, stronger effect = lower value 0.993 | locus YIL066C, strain RNR3, stronger effect = lower value 0.983 | locus YIL073C, strain SPO22, stronger effect = lower value 0.998 | locus YIL125W, strain kgd1, stronger effect = lower value 0.997 | locus YIR030C, strain dcg1, stronger effect = lower value 1.01 | locus YJL092W, strain hpr5, stronger effect = lower value 1.02 | locus YJL095W, strain BCK1 (second series), stronger effect = lower value 1.01 | locus YJL095W, strain BCK1, stronger effect = lower value 1.05 and 0.999 | locus YJL115W, strain asf1, stronger effect = lower value 1.02 | locus YJL129C, strain trk1, stronger effect = lower value 1.05 | locus YJL134W, strain LCB3, stronger effect = lower value 0.993 | locus YJL154C, strain vps35, stronger effect = lower value 1.01 | locus YJL164C, strain tpk1, stronger effect = lower value 1 | locus YJL166W, strain qcr8, stronger effect = lower value 1.04 | locus YJL168C, strain set2, stronger effect = lower value 0.997 | locus YJL187C, strain SWE1 (second series), stronger effect = lower value 1.02 | locus YJL187C, strain SWE1, stronger effect = lower value 1.02 | locus YJR043C, strain POL32, stronger effect = lower value 0.981 | locus YJR066W, strain TOR1, stronger effect = lower value 0.963 | locus YKL009W, strain mrt4, stronger effect = lower value 1.05 | locus YKL068W, stronger effect = lower value 0.993 | locus YKL085W, strain MDH1 (second series), stronger effect = lower value 0.986 | locus YKL085W, strain MDH1, stronger effect = lower value 0.986 | locus YKL160W, strain elf1, stronger effect = lower value 1.03 | locus YKL190W, strain CNB1, stronger effect = lower value 1.01 | locus YKR001C, strain vps1, stronger effect = lower value 0.987 | locus YKR026C, strain gcn3, stronger effect = lower value 0.995 | locus YKR091W, strain srl3, stronger effect = lower value 1.02 | locus YLL001W, strain dnm1, stronger effect = lower value 1.01 | locus YLL026W, stronger effect = lower value 1.02 | locus YLL041C, strain sdh2, stronger effect = lower value 1.02 | locus YLR027C, strain aat2, stronger effect = lower value 1.01 | locus YLR039C, strain RIC1, stronger effect = lower value 1.02 | locus YLR058C, strain SHM2, stronger effect = lower value 0.998 | locus YLR102C, strain apc9, stronger effect = lower value 1 | locus YLR113W, strain HOG1, stronger effect = lower value 0.981 | locus YLR221C, strain rsa3, stronger effect = lower value 1.04 | locus YLR258W, strain gsy2, stronger effect = lower value 1.03 | locus YLR262C, strain YPT6 (second series), stronger effect = lower value 1.07 | locus YLR262C, strain YPT6, stronger effect = lower value 1.07 | locus YLR268W, strain sec22, stronger effect = lower value 1.05 | locus YLR320W, strain mms22, stronger effect = lower value 1.04 | locus YLR330W, strain CHS5, stronger effect = lower value 0.988 | locus YLR342W, strain FKS1 (second series), stronger effect = lower value 1 | locus YLR342W, strain FKS1, stronger effect = lower value 1.02 | locus YLR357W, strain rsc2, stronger effect = lower value 1.06 | locus YLR370C, strain arc18, stronger effect = lower value 1.02 | locus YLR371W, strain rom2, stronger effect = lower value 1.01 | locus YLR384C, strain iki3, stronger effect = lower value 1.01 | locus YLR418C, strain cdc73, stronger effect = lower value 0.967 | locus YML016C, strain PPZ1, stronger effect = lower value 1.01 | locus YML032C, strain rad52, stronger effect = lower value 0.957 | locus YML120C, strain ndi1, stronger effect = lower value 1.03 | locus YML124C, strain tub3, stronger effect = lower value 0.992 | locus YMR058W, strain fet3, stronger effect = lower value 1.02 | locus YMR078C, strain ctf18, stronger effect = lower value 1 | locus YMR125W, strain sto1, stronger effect = lower value 1.04 | locus YMR129W, stronger effect = lower value 1.03 | locus YMR205C, strain PFK2, stronger effect = lower value 1.08 | locus YMR223W, strain ubp8, stronger effect = lower value 0.999 | locus YMR231W, strain pep5, stronger effect = lower value 1.01 | locus YMR307W, strain GAS1, stronger effect = lower value 0.981 | locus YNL067W, strain RPL9B, stronger effect = lower value 1.03 | locus YNL071W, strain lat1, stronger effect = lower value 1.02 | locus YNL183C, strain NPR1, stronger effect = lower value 0.972 | locus YNL209W, strain ssb2, stronger effect = lower value 1.03 | locus YNL233W, strain BNI4, stronger effect = lower value 1.03 | locus YNL248C, strain rpa49, stronger effect = lower value 1.04 | locus YNL250W, strain rad50, stronger effect = lower value 0.988 | locus YNL271C, strain bni1, stronger effect = lower value 0.996 | locus YNL298W, strain CLA4, stronger effect = lower value 1.01 | locus YNL307C, strain MCK1, stronger effect = lower value 1 | locus YNL322C, strain KRE1 (second series), stronger effect = lower value 1.03 | locus YNL322C, strain KRE1, stronger effect = lower value 0.986 | locus YNR049C, strain mso1, stronger effect = lower value 1.02 | locus YNR052C, strain pop2, stronger effect = lower value 0.993 | locus YOL006C, strain TOP1, stronger effect = lower value 1.02 | locus YOL012C, strain htz1 0.701 | locus YOL147C, strain pex11, stronger effect = lower value 0.994 | locus YOR001W, strain rrp6, stronger effect = lower value 1.03 | locus YOR061W, strain CKA2, stronger effect = lower value 0.995 | locus YOR069W, strain VPS5, stronger effect = lower value 0.996 | locus YOR070C, strain gyp1, stronger effect = lower value 1.01 | locus YOR080W, strain dia2, stronger effect = lower value 1.04 | locus YOR083W, strain WHI5, stronger effect = lower value 1.03 | locus YOR106W, strain vam3, stronger effect = lower value 1.07 | locus YOR136W, strain idh2, stronger effect = lower value 1 | locus YOR144C, strain elg1, stronger effect = lower value 0.997 | locus YOR184W, strain ser1, stronger effect = lower value 0.994 | locus YOR231W, strain MKK1, stronger effect = lower value 0.979 | locus YOR265W, strain rbl2, stronger effect = lower value 1.02 | locus YOR270C, strain vph1, stronger effect = lower value 1.1 | locus YOR290C, strain snf2, stronger effect = lower value 0.995 | locus YOR316C, strain cot1, stronger effect = lower value 0.998 | locus YPL051W, strain arl3, stronger effect = lower value 1.02 | locus YPL055C, strain LGE1, stronger effect = lower value 1.01 | locus YPL078C, strain atp4, stronger effect = lower value 1.02 | locus YPL106C, strain sse1, stronger effect = lower value 1.06 | locus YPL240C, strain hsp82, stronger effect = lower value 1.04 | locus YPL256C, strain CLN2, stronger effect = lower value 0.976 | locus YPR119W, strain clb2, stronger effect = lower value 0.991 | locus YPR141C, strain kar3, stronger effect = lower value 0.989 | locus YPR163C, strain tif3, stronger effect = lower value 1 | locus YPR167C, strain met16, stronger effect = lower value 0.989 | strain wtn01, stronger effect = lower value 1.03
